Results taken from the supplement of paper PMC10849652.
The full data set covers some 7,900 targets. This sample favours those with a hit. About 0.6% of all pairs of compound and target were hits.

How the values were obtained:
Test in all cases: log2 fold change, soluble protein after heating vs DMSO (PISA); higher = thermal stabilisation; K562 cells, 10 uM, 30 min; active = over 0.2 and 3.5 SD of the protein, either way, in both replicates (recomputed)
[1] = compound: CC1=C(C=C(C=C1)NC(=O)C2=CC(=CC=C2)C(C)(C)C#N)NC3=CC4=C(C=C3)N=CN(C4=O)C
Outline: (§1)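 Soluble protein was defined as the supernatant after 21,000xg for 90 min. It came from K562 cells at 2×10^6 cells/mL given 10 μM compound for 30 min, heated in aliquots for 3 min across 48°C-58°C, pooled, and extracted in PBS with 0.5% NP-40 at 4°C, and was quantified by TMTpro 16plex LC-MS/MS with equalised channel sums. Thermal stability against control samples, from duplicates, is reported as log2 fold change.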

[2] = compound: CC1=C(C=C(C=C1)NC(=O)C2=CC(=CC=C2)N(C)C)NC(=O)C3=CC=C(C=C3)O
Outline: as §1

[3] = compound: CC1=CC=C(C=C1)SC2=C3C=C(SC3=CN=C2)C(=O)N
Outline: as §1

[4] = compound: CC1=NC(=CC=C1)C2=C(N=C(N2)C(C)(C)C)C3=CC4=NC=CN=C4C=C3
Outline: as §1

Nexturastat A = compound: CCCCN(Cc1ccc(C(=O)NO)cc1)C(=O)Nc1ccccc1 [Nexturastat A]
Outline: as §1

vemurafenib = compound: CCCS(=O)(=O)Nc1ccc(F)c(C(=O)c2c[nH]c3ncc(-c4ccc(Cl)cc4)cc23)c1F [vemurafenib]
Outline: as §1

[5] = compound: CCCS(=O)(=O)Nc1ccc(F)c(C(=O)c2c[nH]c3ncc(Cl)cc23)c1F
Outline: as §1

[6] = compound: CCCc1cc(C)[nH]c(=O)c1CNC(=O)c1cc(-c2ccnc(N3CCN(C)CC3)c2)cc2c1cnn2C(C)C
Outline: as §1

givinostat = compound: CCN(CC)Cc1ccc2cc(COC(=O)Nc3ccc(C(=O)NO)cc3)ccc2c1 [givinostat]
Outline: as §1

barasertib = compound: CCN(CCCOc1ccc2c(Nc3cc(CC(=O)Nc4cccc(F)c4)[nH]n3)ncnc2c1)CCOP(=O)(O)O [barasertib]
Outline: as §1

[7] = compound: CC[C@@H]1C(=O)N(C)c2cnc(Nc3ccc(C(=O)NC4CCN(C)CC4)cc3OC)nc2N1C1CCCC1
Outline: as §1

volasertib = compound: CC[C@@H]1C(=O)N(C)c2cnc(Nc3ccc(C(=O)N[C@H]4CC[C@H](N5CCN(CC6CC6)CC5)CC4)cc3OC)nc2N1C(C)C [volasertib]
Outline: as §1

[8] = compound: CC[C@H](C)N1C=C(C2=C(C=C(C=C21)C3=CN=C(C=C3)N4CCNCC4)C(=O)NCC5=C(C=C(NC5=O)C)C)C
Outline: as §1

epoxomicin = compound: CC[C@H](C)[C@@H](C(=O)N[C@@H]([C@@H](C)O)C(=O)N[C@@H](CC(C)C)C(=O)[C@]1(CO1)C)NC(=O)[C@H]([C@@H](C)CC)N(C)C(=O)C [epoxomicin]
Outline: as §1

[9] = compound: CCn1c(C(=O)N(C2CC2)C2CC2)cc2c3c(ncn3C)c(Nc3cc(C)n(C)n3)nc21
Outline: as §1

[10] = compound: CCn1cc(-c2ccnc3[nH]c(-c4cccc(CN(C)C)c4)cc23)c(-c2ccc(NC(=O)N(C)C)cc2)n1
Outline: as §1

[11] = compound: CN(C)CC(=O)Nc1ccc2[nH]c(=O)c3ccccc3c2c1
Outline: as §1

rosiglitazone = compound: CN(CCOC1=CC=C(C=C1)C[C@H]2C(=O)NC(=O)S2)C3=CC=CC=N3 (racemic) [rosiglitazone]
Outline: as §1

[12] = compound: CN1C2=C(C3=C1C(=O)N(N=C3)CC4=CC(=CC=C4)N)SC(=C2)S(=O)C
Outline: as §1

[13] = compound: CN1CCC(CNc2ccc3ncc(-c4cccc(OC(F)(F)F)c4)n3n2)CC1
Outline: as §1

Measured: log2 fold change

HDGFL2 (UniProt Q7Z4V5)
active: [1] -0.281
inactive: [2] 0 | [3] -0.006 | [4] 0.049 | Nexturastat A 0.063 | vemurafenib -0.022 | [5] 0.007 | [6] -0.078 | givinostat 0.049 | barasertib 0.037 | [7] -0.019 | volasertib 0.014 | [8] -0.043 | epoxomicin 0.012 | [9] -0.006 | [10] 0.015 | [11] -0.011 | rosiglitazone -0.004 | [12] 0.006 | [13] -0.033

HIST2H2BF isoform 2 (UniProt Q5QNW6)
active: Nexturastat A 0.78
inactive: [1] -0.094 | [2] -0.034 | [3] -0.202 | [4] -0.009 | vemurafenib -0.284 | [5] 0.529 | [6] 0.1 | givinostat 0.331 | barasertib -0.157 | [7] -0.043 | volasertib 0.153 | [8] -0.079 | epoxomicin -0.243 | [9] 0.017 | [10] 0.231 | [11] -0.22 | rosiglitazone -0.055 | [12] 0.398 | [13] 0.084

GPKOW (UniProt Q92917)
UniProt Q92917, sequence (Q92917 whole entry, looked up): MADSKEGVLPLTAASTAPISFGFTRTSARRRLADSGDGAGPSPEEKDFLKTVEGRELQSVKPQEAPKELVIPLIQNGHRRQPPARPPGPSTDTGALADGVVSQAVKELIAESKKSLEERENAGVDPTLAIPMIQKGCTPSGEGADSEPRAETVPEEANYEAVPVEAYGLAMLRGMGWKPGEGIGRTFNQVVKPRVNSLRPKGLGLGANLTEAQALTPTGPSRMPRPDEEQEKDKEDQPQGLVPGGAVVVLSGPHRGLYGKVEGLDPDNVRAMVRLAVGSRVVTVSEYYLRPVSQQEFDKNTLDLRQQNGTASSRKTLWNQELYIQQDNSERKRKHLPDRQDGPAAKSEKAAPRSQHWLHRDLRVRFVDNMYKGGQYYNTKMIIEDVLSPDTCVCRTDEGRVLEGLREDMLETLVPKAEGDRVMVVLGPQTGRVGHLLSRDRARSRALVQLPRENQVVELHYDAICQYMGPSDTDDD
inactive: [1] 0.053 | [2] -0.033 | [3] 0.062 | [4] 0.055 | Nexturastat A -0.106 | vemurafenib 0.009 | [5] 0.07 | [6] -0.058 | givinostat 0.084 | barasertib 0.027 | [7] -0.056 | volasertib -0.217 | [8] 0.101 | epoxomicin -0.021 | [9] -0.063 | [10] -0.049 | [11] 0.039 | rosiglitazone 0.045 | [12] 0.022 | [13] -0.248

GLUD1 (UniProt P00367)
inactive: [1] 0.179 | [2] -0.007 | [3] -0.054 | [4] -0.011 | Nexturastat A -0.063 | vemurafenib -0.012 | [5] -0.02 | [6] 0.136 | givinostat -0.062 | barasertib -0.007 | [7] 0.146 | volasertib 0.25 | [8] 0.034 | epoxomicin 0.024 | [9] 0.126 | [10] -0.054 | [11] 0 | rosiglitazone -0.007 | [12] -0.128 | [13] 0.102

GYS1 (UniProt P13807)
UniProt P13807, sequence (P13807 whole entry, looked up): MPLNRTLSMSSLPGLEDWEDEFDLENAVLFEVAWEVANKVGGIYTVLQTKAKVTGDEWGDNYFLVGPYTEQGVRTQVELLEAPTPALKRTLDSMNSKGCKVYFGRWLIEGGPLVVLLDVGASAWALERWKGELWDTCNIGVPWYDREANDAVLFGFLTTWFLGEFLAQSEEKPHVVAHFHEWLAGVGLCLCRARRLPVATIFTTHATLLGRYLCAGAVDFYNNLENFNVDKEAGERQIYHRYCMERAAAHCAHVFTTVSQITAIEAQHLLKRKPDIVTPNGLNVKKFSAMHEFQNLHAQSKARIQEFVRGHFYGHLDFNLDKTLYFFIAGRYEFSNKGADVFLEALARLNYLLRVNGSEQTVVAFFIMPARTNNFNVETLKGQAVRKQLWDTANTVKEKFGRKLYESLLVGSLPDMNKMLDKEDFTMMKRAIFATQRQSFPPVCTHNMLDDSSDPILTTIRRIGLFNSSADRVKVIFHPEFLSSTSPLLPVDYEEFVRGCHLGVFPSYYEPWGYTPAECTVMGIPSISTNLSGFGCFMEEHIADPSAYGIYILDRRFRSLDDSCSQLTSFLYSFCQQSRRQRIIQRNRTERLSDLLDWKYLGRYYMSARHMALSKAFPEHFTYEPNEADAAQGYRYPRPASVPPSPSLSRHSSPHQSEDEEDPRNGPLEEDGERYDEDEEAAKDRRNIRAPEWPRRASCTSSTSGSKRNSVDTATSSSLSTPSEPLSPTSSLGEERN
inactive: [1] 0.057 | [2] -0.04 | [3] -0.068 | [4] -0.13 | Nexturastat A 0.515 | vemurafenib 0.052 | [5] -0.01 | [6] 0.091 | givinostat 0.108 | barasertib -0.033 | [7] 0.229 | volasertib 0.224 | [8] 0.059 | epoxomicin -0.034 | [9] 0.069 | [10] 0.139 | [11] 0.029 | rosiglitazone -0.1 | [12] 0.364 | [13] 0.123

IFI30 (UniProt P13284)
inactive: [1] -0.043 | [2] 0.043 | [3] 0.018 | [4] -0.046 | Nexturastat A 0.056 | vemurafenib 0.056 | [5] 0.183 | [6] 0.034 | givinostat 0.018 | barasertib 0.028 | [8] 0.038 | epoxomicin -0.014 | [9] -0.096 | [10] -0.098 | [11] -0.021 | rosiglitazone -0.061 | [12] -0.06
active: [7] -0.443 | volasertib -0.436 | [13] -0.448

GSR (UniProt P00390)
UniProt P00390, sequence (P00390 whole entry, looked up): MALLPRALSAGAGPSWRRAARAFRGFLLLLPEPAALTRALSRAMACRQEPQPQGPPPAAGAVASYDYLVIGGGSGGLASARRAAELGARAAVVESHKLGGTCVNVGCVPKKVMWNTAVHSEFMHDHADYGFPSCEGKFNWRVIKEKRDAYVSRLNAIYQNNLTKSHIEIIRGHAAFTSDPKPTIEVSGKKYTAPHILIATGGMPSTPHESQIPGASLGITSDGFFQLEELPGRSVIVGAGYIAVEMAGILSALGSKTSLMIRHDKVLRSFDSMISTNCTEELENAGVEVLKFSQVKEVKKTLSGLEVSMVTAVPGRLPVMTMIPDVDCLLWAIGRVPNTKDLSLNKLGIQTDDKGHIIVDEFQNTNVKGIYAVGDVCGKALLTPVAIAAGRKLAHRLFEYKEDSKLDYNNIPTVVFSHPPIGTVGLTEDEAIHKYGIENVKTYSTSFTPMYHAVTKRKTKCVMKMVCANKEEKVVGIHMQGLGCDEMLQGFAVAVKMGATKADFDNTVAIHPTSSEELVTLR
active: givinostat -0.253
inactive: [1] -0.011 | [2] 0.022 | [3] 0.016 | [4] 0.007 | Nexturastat A -0.073 | vemurafenib -0.027 | [5] 0.02 | [6] -0.026 | barasertib -0.03 | [7] 0.04 | volasertib 0.034 | [8] -0.038 | epoxomicin 0.001 | [9] -0.023 | [10] -0.008 | [11] -0.018 | rosiglitazone 0.024 | [12] -0.071 | [13] -0.02

GAGE12F (UniProt P0CL80)
UniProt P0CL80, sequence (P0CL80 whole entry, looked up): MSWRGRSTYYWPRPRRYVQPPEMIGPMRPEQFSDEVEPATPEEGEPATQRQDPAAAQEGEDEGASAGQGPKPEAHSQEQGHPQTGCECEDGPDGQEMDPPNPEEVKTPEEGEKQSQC
inactive: [1] -0.005 | [2] -0.035 | [3] 0.006 | [4] 0.061 | Nexturastat A 0.036 | vemurafenib 0.019 | [5] -0.018 | [6] -0.031 | givinostat -0.076 | barasertib 0.01 | [7] 0.037 | volasertib 0.069 | [8] -0.033 | epoxomicin 0.034 | [9] -0.039 | [10] -0.058 | [11] -0.095 | rosiglitazone 0.002 | [12] -0.049 | [13] -0.234

HNRNPUL2 (UniProt Q1KMD3)
UniProt Q1KMD3, sequence (Q1KMD3 whole entry, looked up): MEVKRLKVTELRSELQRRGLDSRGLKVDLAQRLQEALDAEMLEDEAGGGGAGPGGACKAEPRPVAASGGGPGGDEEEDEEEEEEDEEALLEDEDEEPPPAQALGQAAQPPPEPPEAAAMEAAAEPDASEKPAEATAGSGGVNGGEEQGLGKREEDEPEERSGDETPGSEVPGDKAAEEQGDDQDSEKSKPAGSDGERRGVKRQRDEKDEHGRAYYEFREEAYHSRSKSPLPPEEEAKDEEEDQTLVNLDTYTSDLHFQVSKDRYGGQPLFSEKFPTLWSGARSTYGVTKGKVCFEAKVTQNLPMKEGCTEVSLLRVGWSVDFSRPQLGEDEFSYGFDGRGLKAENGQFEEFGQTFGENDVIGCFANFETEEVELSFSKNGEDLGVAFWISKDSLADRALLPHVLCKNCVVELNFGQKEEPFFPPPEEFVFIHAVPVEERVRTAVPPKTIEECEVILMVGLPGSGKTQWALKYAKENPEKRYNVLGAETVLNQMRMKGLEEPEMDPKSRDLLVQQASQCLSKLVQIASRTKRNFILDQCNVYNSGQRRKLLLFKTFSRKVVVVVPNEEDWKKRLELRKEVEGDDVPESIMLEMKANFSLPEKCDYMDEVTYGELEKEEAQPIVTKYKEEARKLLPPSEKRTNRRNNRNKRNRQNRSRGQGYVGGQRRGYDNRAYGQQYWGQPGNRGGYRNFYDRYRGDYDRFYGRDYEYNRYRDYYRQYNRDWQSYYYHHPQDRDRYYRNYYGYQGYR
inactive: [1] 0.009 | [2] 0.008 | [3] -0.074 | [4] -0.032 | Nexturastat A 0.109 | vemurafenib -0.047 | [5] -0.027 | [6] -0.002 | givinostat 0.047 | barasertib -0.027 | [7] 0.172 | volasertib 0.135 | [8] -0.023 | epoxomicin -0.084 | [9] -0.036 | [10] 0.092 | [11] -0.012 | rosiglitazone -0.007 | [12] 0.131 | [13] -0.013

GATA1 (UniProt P15976)
inactive: [1] -0.05 | [2] 0.02 | [3] -0.085 | [4] -0.029 | Nexturastat A -0.104 | vemurafenib -0.06 | [5] -0.035 | [6] -0.003 | givinostat -0.047 | barasertib -0.034 | [7] 0.134 | volasertib 0.076 | [8] -0.036 | epoxomicin 0.152 | [9] -0.026 | [10] 0.04 | [11] -0.084 | rosiglitazone -0.021 | [12] 0.046 | [13] 0.119

GABPA (UniProt Q06546)
UniProt Q06546, sequence (Q06546 whole entry, looked up): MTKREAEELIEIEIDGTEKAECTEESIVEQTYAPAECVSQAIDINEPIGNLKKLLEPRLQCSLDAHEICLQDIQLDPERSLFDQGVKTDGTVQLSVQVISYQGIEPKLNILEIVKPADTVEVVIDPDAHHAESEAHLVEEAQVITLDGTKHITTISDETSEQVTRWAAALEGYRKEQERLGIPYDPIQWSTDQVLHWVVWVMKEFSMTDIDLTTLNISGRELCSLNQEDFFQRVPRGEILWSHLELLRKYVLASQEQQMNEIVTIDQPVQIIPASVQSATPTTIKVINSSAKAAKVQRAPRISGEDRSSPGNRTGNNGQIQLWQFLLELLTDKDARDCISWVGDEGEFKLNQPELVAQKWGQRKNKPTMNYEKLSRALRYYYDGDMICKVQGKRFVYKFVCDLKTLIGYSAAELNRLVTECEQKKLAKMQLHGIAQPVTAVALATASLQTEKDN
active: volasertib -0.304
inactive: [1] -0.007 | [2] -0.011 | [3] 0.064 | [4] 0.039 | Nexturastat A 0.008 | vemurafenib 0.062 | [5] 0.09 | [6] -0.004 | givinostat 0.17 | barasertib 0.022 | [7] -0.017 | [8] 0.079 | epoxomicin 0.007 | [9] -0.083 | [10] -0.07 | [11] 0.037 | rosiglitazone 0.076 | [12] -0.026 | [13] -0.174

GLA (UniProt P06280)
inactive: [1] -0.016 | [2] 0.027 | [3] -0.001 | [4] 0.011 | Nexturastat A 0.005 | vemurafenib -0.009 | [5] -0.038 | [6] -0.039 | givinostat 0.04 | barasertib 0.005 | [8] 0.002 | epoxomicin 0.026 | [9] 0.016 | [10] 0.03 | [11] -0.001 | rosiglitazone -0.07 | [12] 0.005
active: [7] -0.449 | volasertib -0.911 | [13] -0.535

HK2 (UniProt P52789)
UniProt P52789, sequence (P52789 whole entry, looked up): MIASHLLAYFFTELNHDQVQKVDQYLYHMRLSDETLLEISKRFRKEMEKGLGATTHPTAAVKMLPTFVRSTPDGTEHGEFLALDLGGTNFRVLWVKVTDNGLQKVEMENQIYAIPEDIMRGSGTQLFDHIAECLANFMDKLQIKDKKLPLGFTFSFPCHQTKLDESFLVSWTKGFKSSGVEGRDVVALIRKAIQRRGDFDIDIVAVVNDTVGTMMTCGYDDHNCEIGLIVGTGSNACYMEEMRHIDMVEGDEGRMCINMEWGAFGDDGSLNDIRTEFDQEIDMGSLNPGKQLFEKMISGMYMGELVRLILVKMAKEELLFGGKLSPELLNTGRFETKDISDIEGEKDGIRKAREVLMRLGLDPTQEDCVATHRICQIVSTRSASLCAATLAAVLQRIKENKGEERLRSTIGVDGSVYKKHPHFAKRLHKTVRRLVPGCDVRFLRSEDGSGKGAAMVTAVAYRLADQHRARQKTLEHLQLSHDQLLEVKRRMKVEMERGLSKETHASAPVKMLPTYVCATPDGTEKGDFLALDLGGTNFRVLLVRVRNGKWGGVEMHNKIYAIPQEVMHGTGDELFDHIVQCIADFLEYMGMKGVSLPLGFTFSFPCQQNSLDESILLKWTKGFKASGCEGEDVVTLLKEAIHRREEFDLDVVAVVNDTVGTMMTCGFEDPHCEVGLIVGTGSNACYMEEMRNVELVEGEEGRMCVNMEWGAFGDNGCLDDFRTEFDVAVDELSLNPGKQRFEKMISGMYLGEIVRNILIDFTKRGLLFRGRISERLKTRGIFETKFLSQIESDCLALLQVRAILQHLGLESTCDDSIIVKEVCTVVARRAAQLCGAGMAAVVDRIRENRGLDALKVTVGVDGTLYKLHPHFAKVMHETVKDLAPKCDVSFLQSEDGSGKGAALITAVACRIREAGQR
inactive: [2] -0.028 | [3] 0 | [4] 0.019 | Nexturastat A 0.017 | vemurafenib 0.003 | [5] 0.027 | [6] -0.041 | givinostat -0.016 | barasertib 0.051 | [7] -0.156 | [8] 0.086 | epoxomicin 0.049 | [9] -0.127 | [10] 0.016 | [11] -0.001 | rosiglitazone 0.032 | [12] -0.028 | [13] -0.038
active: [1] -0.257 | volasertib -0.813

GCLM (UniProt P48507)
UniProt P48507, sequence (P48507 whole entry, looked up): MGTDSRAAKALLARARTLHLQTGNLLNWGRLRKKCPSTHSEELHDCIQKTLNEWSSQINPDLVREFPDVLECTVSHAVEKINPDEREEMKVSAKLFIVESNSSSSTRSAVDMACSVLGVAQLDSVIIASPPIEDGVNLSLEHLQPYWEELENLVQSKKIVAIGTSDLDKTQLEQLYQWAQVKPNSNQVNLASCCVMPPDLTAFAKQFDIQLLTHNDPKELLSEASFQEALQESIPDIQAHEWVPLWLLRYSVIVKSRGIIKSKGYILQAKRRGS
active: volasertib -0.41
inactive: [1] 0.044 | [2] -0.04 | [3] 0.019 | [4] 0.057 | Nexturastat A -0.006 | vemurafenib 0.1 | [5] 0.099 | [6] 0.002 | givinostat 0.074 | barasertib 0.066 | [7] -0.183 | [8] 0.058 | epoxomicin 0.03 | [9] -0.049 | [10] -0.046 | [11] 0.042 | rosiglitazone 0.082 | [12] 0.03 | [13] -0.112

GLB1 (UniProt P16278)
inactive: [1] -0.051 | [2] -0.026 | [3] -0.033 | [4] -0.038 | Nexturastat A 0.086 | vemurafenib -0.017 | [5] -0.007 | [6] 0.003 | givinostat 0.002 | barasertib -0.027 | [8] 0.007 | epoxomicin -0.01 | [9] 0.038 | [10] 0.057 | [11] 0.002 | rosiglitazone -0.023 | [12] 0.037
active: [7] -0.707 | volasertib -1.11 | [13] -0.751

GTF2E1 (UniProt P29083)
UniProt P29083, sequence (P29083 whole entry, looked up): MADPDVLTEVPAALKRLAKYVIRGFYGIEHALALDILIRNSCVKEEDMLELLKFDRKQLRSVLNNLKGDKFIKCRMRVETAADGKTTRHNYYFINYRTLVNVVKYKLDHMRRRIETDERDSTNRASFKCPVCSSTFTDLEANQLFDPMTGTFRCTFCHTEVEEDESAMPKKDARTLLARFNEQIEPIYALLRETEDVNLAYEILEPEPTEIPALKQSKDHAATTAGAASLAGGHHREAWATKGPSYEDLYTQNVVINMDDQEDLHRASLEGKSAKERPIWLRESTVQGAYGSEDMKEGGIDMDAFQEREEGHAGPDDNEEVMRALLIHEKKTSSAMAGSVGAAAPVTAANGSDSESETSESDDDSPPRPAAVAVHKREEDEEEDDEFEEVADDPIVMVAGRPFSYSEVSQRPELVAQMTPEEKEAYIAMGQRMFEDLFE
inactive: [1] -0.005 | [2] -0.057 | [3] 0.011 | [4] 0.115 | Nexturastat A 0.024 | vemurafenib 0.05 | [5] 0.082 | [6] -0.006 | givinostat 0.091 | barasertib 0.166 | [7] -0.267 | [8] 0.096 | epoxomicin -0.015 | [9] -0.062 | [10] 0.023 | [11] 0.072 | rosiglitazone 0.033 | [12] -0.034 | [13] -0.084
active: volasertib -0.567
